# Records with an inconclusive call do not appear. Calls of active or inactive are those of the source. The call rests on the fitted dose curve; in most records, active means well fitted curve in the direction sought with a large enough effect; inconclusive means small, poorly fitted or top-dose-only effect, or another doubt; inactive means no such curve, though single readings can be large or run the other way.
# Test: Secondary Assay for Activators of Human Pyruvate Kinase M2 isoform - Cell Titer Glo Cytotoxicity for Probe SAR
# Details: HeLa viability, CellTiter-Glo ATP luminescence, 24 h; series mostly up to 58.2 µM
# Outline: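 HeLa cells, 500 per well, plated 24 h then exposed to compound 24 h at 37 C. Total ATP by CellTiter-Glo luminescence after 10 min at room temperature; doxorubicin control.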
row,Structure (SMILES),outcome
1,CSc1cc2c(s1)c1cnn(Cc3cccc(N)c3)c(=O)c1n2C,inactive
2,O=C1CCc2cc(S(=O)(=O)Nc3ccccc3Cl)ccc2N1,inactive
3,COc1ccc(N2C(=O)c3ccccc3C2=O)cc1,inactive
4,O=C1c2ccccc2C(=O)N1c1noc2ccccc12,inactive
5,COc1cccc(Cn2ncc3c4sc(S(C)=O)cc4n(C)c3c2=O)c1 (configuration not stated),inactive
6,Cc1ccc2nc(-c3cccs3)c(Nc3ccccc3)n2c1,inactive
7,Cc1ccccc1Nc1c(-c2ccccc2)nc2cccc(C)n12,inactive
8,Cc1ccc(Cl)cc1NS(=O)(=O)c1cc2c(cc1Cl)CCC(=O)N2,inactive
9,Cc1ccc(N(C)S(=O)(=O)c2ccc3c(c2)CCC(=O)N3)cc1C,inactive
10,Cc1ccc(NS(=O)(=O)c2ccc(F)cc2)cc1C,inactive
11,O=S(=O)(c1ccc2c(c1)OCCO2)N1CCN(S(=O)(=O)c2c(F)cccc2F)CC1,inactive
12,Cc1cc2c(s1)c1cnn(Cc3ccccc3F)c(=O)c1n2C,inactive
13,Cc1ccc(Nc2c(-c3ccc(C)s3)nc3cccc(C)n23)cc1,inactive
14,Cc1ccc(-c2nc3cnccn3c2Nc2ccc(C(C)C)cc2)o1,inactive
15,O=C1CCc2cc(S(=O)(=O)Nc3ccc(-c4ccccc4)cc3)ccc2N1,inactive
16,CC(=O)N1c2ccc(S(=O)(=O)Nc3ccc(C)c(C)c3)cc2CC1C (configuration not stated),inactive

row,Structure (SMILES),outcome
1,Cc1ccc(Nc2c(-c3ccc(C)o3)nc3ccccn23)cc1,inactive
2,CNc1cccc(S(=O)(=O)N2CCN(S(=O)(=O)c3ccc4c(c3)OCCO4)CC2)c1,inactive
3,Cn1c2cc(S(C)=O)sc2c2cnn(Cc3cccc(N)c3)c(=O)c21 (configuration not stated),inactive
4,Cc1nc(-c2ccc(S(=O)(=O)Nc3ccc(C)c(C)c3)s2)cs1,inactive
5,O=C1c2ccccc2C(=O)N1c1cccc(Cl)c1,inactive
6,CN(C)c1cccc(S(=O)(=O)N2CCCN(S(=O)(=O)c3ccc4c(c3)OCCO4)CC2)c1,inactive
7,Cc1cc(NS(=O)(=O)c2ccc3c(c2)CCC(=O)N3)ccc1Cl,inactive
8,Cc1ccc(NS(=O)(=O)c2cccc(C(=O)O)c2)cc1C,inactive
9,O=C1CCc2cc(S(=O)(=O)Nc3ccc(Cl)c(Cl)c3)c(F)cc2N1,inactive
10,Cc1ccc(NS(=O)(=O)c2cc3c(cc2-c2cn[nH]c2)NC(=O)CO3)cc1C,inactive
11,Cc1ccc(NS(=O)(=O)c2cc3c(cc2-c2ccsc2)NC(=O)CO3)cc1C,inactive
12,Cc1ccc(NS(=O)(=O)c2ccc(-c3ccccc3)cc2)cc1C,inactive
13,O=S1(=O)N=C(Oc2cccc(Cl)c2)c2ccccc21,inactive
14,COc1ccccc1OC1=NS(=O)(=O)c2ccccc21,inactive
15,O=C1CCc2cc(S(=O)(=O)Nc3ccc4ncccc4c3)ccc2N1,inactive
16,O=C1NS(=O)(=O)c2ccccc21,inactive

# From PubChem BioAssay AID2653 (National Center for Advancing Translational Sciences (NCATS), 2010)
